In PubChem BioAssay (NCATS):
Results filed as inconclusive are left out. Active and inactive are the calls of the source. Calls come from the whole dose curve; as a rule, active = well fitted curve in the direction sought with a large enough effect; inconclusive = small, poorly fitted or top-dose-only effect, or another doubt; inactive = no such curve, though single readings can be large or run the other way.

target: Metallo-beta-lactamase type 2 (Klebsiella pneumoniae) (UniProt C7C422); test: qHTS to identify inhibitors of the New Delhi Metallo-beta-lactamase (NDM): assay validation screen against the NCATS LOPAC Collection (AID 1794843); conditions: NDM-1 enzyme, nitrocefin hydrolysis, absorbance 485 nm; series mostly up to 38.4 µM;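 note: nitrocefin turnover by NDM-1 measured as 485 nm absorbance at plateau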
Description: Assay Submitter (PI): James Inglese Ph.D., Patricia Dranchak Ph.D., Mahesh Aitha Ph.D.
Assay Development and Screening Technology Laboratory (ADST)
National Center for Advancing Translational Sciences (NCATS), Rockville, MD
National Institute of Health (NIH), Bethesda, Maryland
The metallo-beta-lactamases (MBL) are a main antibiotic resistance mechanism evolved by bacteria. There is an urgent clinical need for MBL inhibitors to mitigate this growing threat. To support a machine-based learning study, qHTS has been used to experimentally test inhibitors identified by prediction tools.
PROTOCOL TABLE (as described by Inglese et al., 2007)
SEQUENCE No. (e.g., 1, 2, 3, etc.); […] (e.g., enzyme, Incubation, Reagent, etc.); VALUE; DESCRIPTION
1; NDM-1; 4 uL of 3 nM enzyme in 50 mM HEPES (pH 7.0), 1 uM Zn2SO4, 0.01% Tween20; Use BioRaptr to dispense into Aurora black, clear bottom low base 1536-well plates
2; Compounds; 23 nL; Use Pin Tool (Wako) to transfer DMSO control and library compounds in DMSO
4; Reagent; 2 uL of 50 uM nitrocefin
6; Detector; Absorbance at 485 nm (bandwidth = 5 nm, 25 flashes/well) on Tecan Infinity
NOTES (numbers refer to sequence above)
1; Column 1 of each plate received assay buffer without enzyme and columns 2-48 received enzyme for a final assay concentration of 2 nM.
2; Control plate contained DMSO in columns 1, 2, 3, and 4.
3; Compound interaction with enzyme.
5; Substrate interaction with enzyme, plateau phase of kinetics.
6; Default reader settings were applied for absorbance read at 485 nm, bandwidth = 5 nm, 25 flashes/well.
Inglese J, Shamu CE, Guy RK. 2007. Reporting data from high-throughput screening of small-molecule libraries. Nat Chem Biol. doi:10.1038/nchembio0807-438
Yasgar A, Shinn P, Jadhav A, Auld D, Michael S, Zheng W, Austin CP, Inglese J, Simeonov A. 2008. Compound Management for Quantitative High-Throughput Screening. J Lab Autom 13:79 - 89. doi:10.1016/j.jala.2007.12.004

Sequence of Metallo-beta-lactamase type 2 (Klebsiella pneumoniae) (C7C422 whole entry, looked up): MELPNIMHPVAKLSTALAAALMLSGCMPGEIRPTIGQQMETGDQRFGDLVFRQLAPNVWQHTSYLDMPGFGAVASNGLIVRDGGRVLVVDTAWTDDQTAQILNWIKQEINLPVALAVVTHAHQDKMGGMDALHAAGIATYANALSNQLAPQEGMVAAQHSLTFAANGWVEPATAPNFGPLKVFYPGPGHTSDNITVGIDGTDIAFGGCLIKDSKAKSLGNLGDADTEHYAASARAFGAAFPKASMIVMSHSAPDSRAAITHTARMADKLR

| Structure (SMILES) | outcome |
| --- | --- |
| NS(=O)(=O)c1cc2c(cc1Cl)NC=NS2(=O)=O | inactive |
| CN1CCN(CCCN2c3ccccc3Sc3ccc(C(F)(F)F)cc32)CC1 | inactive |
| Cc1oncc1C(=O)Nc1ccc(C(F)(F)F)cc1 | inactive |
| Nc1nc2ccc(OC(F)(F)F)cc2s1 | inactive |
| Cn1cnc([N+](=O)[O-])c1Sc1ncnc2nc[nH]c12 | inactive |
| Cc1[nH]c(=O)c(C#N)cc1-c1ccc2nccn2c1 | inactive |
| O=C1CCc2cc(OCCCCc3nnnn3C3CCCCC3)ccc2N1 | inactive |
| Cc1ccc(N(CC2=NCCN2)c2cccc(O)c2)cc1 | inactive |
| NCCc1ccc(O)c(O)c1 | inactive |
| CCCC(CCC)C(=O)O | inactive |
| O=c1[nH]cnc2[nH]ncc12 | inactive |
| Cc1ccccc1C(OCCN(C)C)c1ccccc1 (stereo not given) | inactive |
| OC(CCN1CCCCC1)(c1ccccc1)C1CC2C=CC1C2 (stereo not given) | inactive |
| Clc1cccc(Cl)c1NC1=NCCN1 | inactive |
| N=c1nc(N2CCCCC2)cc(N)n1O | inactive |
| Nc1ccc(S(=O)(=O)Nc2ccnn2-c2ccccc2)cc1 | inactive |
| Cc1cn[nH]c1 | inactive |
| CC(C)(Sc1ccc(CCN(CCCCC2CCCCC2)C(=O)NC2CCCCC2)cc1)C(=O)O | inactive |
| CNC[C@H](O)c1cccc(O)c1 | inactive |
| CS(=O)(=O)c1cccc(CNc2nc(Nc3ccc4c(c3)CCC(=O)N4)ncc2C(F)(F)F)c1 | inactive |

| Structure (SMILES) | outcome |
| --- | --- |
| CC(C)NCC(O)COc1ccc(COCCOC(C)C)cc1 (stereo not given) | inactive |
| Oc1ccc(C2CNCCc3c2cc(O)c(O)c3Cl)cc1 (stereo not given) | inactive |
| O=C(Nc1nc2ccccc2n1CCN1CCOCC1)c1cccc([N+](=O)[O-])c1 | inactive |
| C[C@]12CCC(=O)C=C1CC[C@@H]1[C@@H]2[C@@H](O)C[C@@]2(C)[C@H]1CC[C@]2(O)C(=O)CO | inactive |
| CCOC(=O)N1CCC(=C2c3ccc(Cl)cc3CCc3cccnc32)CC1 | inactive |
| NC[C@H](O)c1ccc(O)c(O)c1 | inactive |
| CC(=O)Oc1ccccc1C(=O)O | inactive |
| c1ccc([C@H]2CN3CCSC3=N2)cc1 | inactive |
| Cc1cccc(-c2[nH]c(C(C)(C)C)nc2-c2ccc3nccnc3c2)n1 | inactive |
| Cc1[nH]c(=O)c(C#N)cc1-c1ccncc1 | inactive |
| CCOC(=O)C1=C[C@]2(CC)CCCN3CCc4c(n1c1ccccc41)[C@@H]32 | inactive |
| CC(C[N+](C)(C)C)OC(N)=O (stereo not given) | inactive |
| O=NN(CCCl)C(=O)NCCCl | inactive |
| Nc1nc2c(ncn2COCCO)c(=O)[nH]1 | inactive |
| O=C(O)COCCN1CCN(C(c2ccccc2)c2ccc(Cl)cc2)CC1 (stereo not given) | inactive |
| CC(C)(C)NCC(O)c1ccc(O)c(CO)c1 (stereo not given) | inactive |
| O=C(O)CCc1ccc(NCc2cccc(Oc3ccccc3)c2)cc1 | inactive |
| NNCCc1ccccc1 | inactive |
| NC(N)=NC(=O)c1nc(Cl)c(N)nc1N | inactive |
| OC(CN1CCC(Cc2ccc(F)cc2)CC1)c1ccc(Cl)cc1 (stereo not given) | inactive |
